Results as given in ChEMBL document CHEMBL3988442, “University of Dundee, Small-Polar-MMV Screening Library” (2021).
Out of some 48,000 compounds screened, about 13,000 (27%) showed an effect of 50% or more. The list shows a part of the results.

What follows are molecules tested on Wolbachia pipientis (assay: Anti-Wolbachia Cell-Based Screen). Settings: 5 µM.
Assay type: functional
Set-up: scale not given: in the data most compounds retested in dose-response had high values
In the case of `O=C(O)[C@@H]1CN(Cc2ccc(-c3cc[nH]n3)s2)C[C@H]1C1CC1`, the “Percent Effect” value is reported as 7.901%.
`COCc1noc(C2(c3cccc(Cl)c3)CCOCC2)n1` was tested, and the “Percent Effect” value was -3.313%.
With `CC(=O)N(Cc1noc(C2CC2)n1)C1CCN(CC2CCOCC2)C1` (configuration not stated) the “Percent Effect” value was 115.6%.
In the case of `CCC[C@@H]1CN(C(=O)c2ccccc2C(C)=O)C[C@H]1N(C)C`, the “Percent Effect” value is reported as 5.199%.
With `O=C(c1cnccn1)N1CCCC(c2cccc(-n3ccnc3)n2)C1` (configuration not stated) the “Percent Effect” value was 132.1%.
With `COC1CCCN(CCCc2cn[nH]c2)C1` (configuration not stated) the “Percent Effect” value was -27.42%.
In the case of `CC(C)c1noc(CCC(=O)NCC2CCOC2)n1` (configuration not stated), the “Percent Effect” value is reported as 7.119%.
In the case of `CCCn1cc(C(=O)NCCc2ccc3c(c2)OCO3)c(C)n1`, the “Percent Effect” value is reported as -4.07%.
With `Cc1nnc(N2C[C@H](OCc3ccncc3)[C@H]3OCCC[C@H]32)s1.O=C(O)C(F)(F)F.O=C(O)C(F)(F)F` the “Percent Effect” value was -4.606%.
In the case of `Cc1cnn(CC2CN(Cc3nc(N)c4ccccc4n3)CCO2)c1` (configuration not stated), the “Percent Effect” value is reported as 9.564%.
In the case of `Cc1oc(C(=O)O)cc1S(=O)(=O)Nc1ccc(Cl)cc1F`, the “Percent Effect” value is reported as 103.2%.
In the case of `O=C(c1cocn1)N1CCC2(CC1)CC(OCC1CC1)CO2` (configuration not stated), the “Percent Effect” value is reported as 7.124%.
For `O=C(N[C@@H]1CN(Cc2cccs2)[C@@H]2CCCO[C@@H]21)C1CC1`, the “Percent Effect” value was -17.92%.
`Cc1nc(COc2cccc(C#N)c2)no1` was tested, and the “Percent Effect” value was 2.018%.
In the case of `Cc1n[nH]c(CN2CCN(Cc3ccccc3)[C@@H]3CS(=O)(=O)C[C@@H]32)n1`, the “Percent Effect” value is reported as -3.3%.
With `CCC(CC#N)n1ccc(C(F)(F)F)n1` (configuration not stated) the “Percent Effect” value was 100.1%.
With `Cc1ccc(OCC(C)NS(=O)(=O)Cc2ccon2)cc1` (configuration not stated) the “Percent Effect” value was 103.4%.
In the case of `Cc1nnc(C[C@@H]2COC[C@H]3CN(C(=O)C4=CCCC4)C[C@@H]23)o1`, the “Percent Effect” value is reported as -9.93%.
In the case of `CCN(CC)C(=O)CCNC(=O)N1CCC(c2ccccc2)C1` (configuration not stated), the “Percent Effect” value is reported as 4.092%.
In the case of `CCn1cc(C(=O)N2C[C@H]3C[C@H](Oc4ccccc4)C[C@H]3C2)cn1`, the “Percent Effect” value is reported as 75.19%.
In the case of `Cc1ccc2nc(C)c(C)c(C(=O)N3CCC4(CCO4)CC3)c2c1`, the “Percent Effect” value is reported as -9.053%.
In the case of `CCN(Cc1nnsc1Cl)C(C)c1ccc(C#N)cc1` (configuration not stated), the “Percent Effect” value is reported as 1.58%.
`CC(=O)NC(C)C1=CCCN(Cc2ccc(C(=O)O)cc2)C1` (configuration not stated) was tested, and the “Percent Effect” value was -17.16%.
With `O=C(CC1CCCO1)NS(=O)(=O)Cc1cc(-c2ccccc2)no1` (configuration not stated) the “Percent Effect” value was 94.25%.
In the case of `COCC(=O)N1CCCCC1c1nc(N(C)C)ncc1-c1cc(C)no1` (configuration not stated), the “Percent Effect” value is reported as 90.99%.
In the case of `Cc1n[nH]c(C2CN(C(=O)c3ccoc3C)CCO2)n1` (configuration not stated), the “Percent Effect” value is reported as -42.67%.
For `CCN(C(=O)c1ccc2nnc(C3CCN(C(C)=O)C3)n2c1)C(C)C` (configuration not stated), the “Percent Effect” value was -2.519%.
`CN1CCN(C(=O)Cc2ccsc2)Cc2cccnc21.O=C(O)C(F)(F)F` was tested, and the “Percent Effect” value was -3.335%.
With `Cc1nnc(NCC2(c3ccccc3)CCC2)c(C#N)c1C` the “Percent Effect” value was 7.557%.
In the case of `CCN1CCC(CC(=O)NC[C@H]2CCc3ccccc3O2)CC1`, the “Percent Effect” value is reported as 15.83%.
For `CN(CC(=O)NCCC#N)C(c1ccccc1)c1ccc(F)cc1` (configuration not stated), the “Percent Effect” value was 2.68%.
For `Cc1nn(C)c2nc(N(Cc3nccs3)C3CC3)sc12`, the “Percent Effect” value was 96.11%.
For `Cc1ccc(C(=O)N(C)Cc2c(C)noc2C)c(=O)[nH]1`, the “Percent Effect” value was 0.555%.
With `CCC(=O)NCc1cc(Br)c(OC)c(OC)c1` the “Percent Effect” value was -2.986%.
`CC(C)N1CCC(CC(=O)NCCc2cc(O)ncn2)CC1` was tested, and the “Percent Effect” value was -16.23%.
With `CC(=O)N1CCC(c2c(CN(C)C)cnc3cc(C)nn23)CC1` the “Percent Effect” value was 74.12%.
With `c1ccc2oc(N3CCCC3Cn3cncn3)nc2c1` (configuration not stated) the “Percent Effect” value was 106.1%.
With `CCOC(=O)C1CN(S(C)(=O)=O)Cc2ncn(CC)c21` (configuration not stated) the “Percent Effect” value was 9.527%.
In the case of `CCn1nccc1CNC(=O)NC1CCCCC1`, the “Percent Effect” value is reported as 13.66%.
In the case of `COc1cc(NC(=O)Cn2ccc3sc(C)cc3c2=O)cc(OC)c1`, the “Percent Effect” value is reported as -10.49%.
For `CC(=O)N1CCOC(CCc2cc(-c3c(C)noc3C)ncn2)C1` (configuration not stated), the “Percent Effect” value was 154%.
In the case of `CN1CCC(N2CCC(c3ccccc3C(=O)O)C2)CC1` (configuration not stated), the “Percent Effect” value is reported as 13.56%.
For `CN(Cc1cncnc1)Cc1cn2c(n1)CN(C1CCOC1)CC2.O=C(O)C(F)(F)F.O=C(O)C(F)(F)F` (configuration not stated), the “Percent Effect” value was -14.81%.
In the case of `CC(C)C(Sc1nccn1C1CC1)C(=O)NCc1cccnc1` (configuration not stated), the “Percent Effect” value is reported as 93.78%.
In the case of `NC(=O)c1sc2ccccc2c1C1CCN(S(=O)(=O)N2CCOCC2)C1` (configuration not stated), the “Percent Effect” value is reported as 162.8%.
With `CC(=O)N1C[C@@H](F)[C@@H](OCc2nc3cc(C)c(C)cc3[nH]2)C1` the “Percent Effect” value was -18.48%.
With `CC(C)c1nccn1C1CCCN(C(=O)c2ccc3[nH]nnc3c2)C1` (configuration not stated) the “Percent Effect” value was -9.073%.
In the case of `O=C(NC1CCCN(c2ccc(OC(F)F)cc2)C1)c1ccon1` (configuration not stated), the “Percent Effect” value is reported as 12.05%.
For `O=C(C1SCCc2sccc21)N1CCCCC1` (configuration not stated), the “Percent Effect” value was 1.977%.
With `CC(C)n1nc(CN(C)C)c2c1CN(CC1CC1)CC2.O=C(O)C(F)(F)F.O=C(O)C(F)(F)F` the “Percent Effect” value was -1.133%.
For `CCN1CC(C(=O)NCc2ccnc(-n3ccnc3C)c2)CC1=O` (configuration not stated), the “Percent Effect” value was 5.504%.
`Cc1ccc(CNC(=O)Nc2cc(C(F)(F)F)c[nH]c2=O)cn1` was tested, and the “Percent Effect” value was 3.357%.
